Active and inactive are the calls of the source. The calls were made as follows: active = hit-call score of the fitted dose curve at least 0.9, where 1 is the maximum; inactive = score below 0.9.
biological target: Transcription factor E2F1 (Homo sapiens) (UniProt Q01094); assay: ATG_E2F_CIS: Attagene CIS-FACTORIAL HepG2 Assay for human E2F Transcription Factor 1 (AID 2282935); details: HepG2 Attagene cis-reporter, E2F reporter RNA transcripts; actives raise or lower the signal
Description: ATG_CIS is a cell-based, multiplexed-readout assay that uses HepG2, a human liver cell line, with measurements taken at 24 hours after chemical dosing in a 24-well plate.ATG_E2F_CIS is one of 52 assay component(s) measured or calculated from the ATG_CIS assay. It is designed to make measurements of mRNA induction, a form of inducible reporter, as detected with fluorescence intensity signals by Reverse transcription polymerase chain reaction (RT-PCR) and Capillary electrophoresis technology.Data from the assay component ATG_E2F_CIS was analyzed into 1 assay endpoint. This assay endpoint, ATG_E2F_CIS, was analyzed with bidirectional fitting relative to DMSO as the negative control and baseline of activity. Using a type of inducible reporter, measures of mRNA for gain or loss-of-signal activity can be used to understand the reporter gene at the transcription factor-level as they relate to the gene E2F1. Furthermore, this assay endpoint can be referred to as a primary readout, because this assay has produced multiple assay endpoints where this one serves a reporter gene function. To generalize the intended target to other relatable targets, this assay endpoint is annotated to the dna binding intended target family, where the subfamily is E2F transcription factor.
Human liver HepG2 cells are transiently transfected with multiple reporter transcription units (MRTUs) in 6-well plates using FuGene 6 reagent (Roche; 3 ml FuGene/1 mg DNA). The MRTU constructs are regulated by a cis-regulating element (promoter). […] A major difference between the CIS and TRANS system is that in CIS activities of endogenous TFs are measured, whereas the TRANS assay evaluates changes in activities of exogenous, chimeric NR-Gal4 proteins. […] At the end of 24 hour incubation, total RNA was isolated using TriZol reagent (Invitrogen). The isolated RNA is then reverse-transcribed using oligo(dT) primer and Mo-MLV reverse transcriptase (Invitrogen) with DNAse I (Ambion) treatment for 30 min. The one-tenth of the produced cDNA was amplified by PCR using Taq DNA polymerase (Invitrogen) and two reporter sequence-specific primers. The PCR products were fluorescently labeled by primer extension with 6-arboxyfluorescein (6-FAM) 5'-labeled reporter sequence-specific primer (2 min at 95 C, 20 s at 68 C and 10 min at 72 C) and these products were digested with 5U of HpaI (New England Biolabs) for 2h at 37 C. The fragments were purified using Qiaquick PCR columns (Qiagen), analyzed on an ABI 3130xL genetic analyzer (Applied Biosystems) with peak positions identified by using a set of X-rhodamine (ROX)-labeled MapMarker1000 molecular weight standards (BioVentures). The raw capillary electrophoresis data was processed using Attagraph software (Attagene).

Chain of Transcription factor E2F1 (Homo sapiens) (Q01094 whole entry, looked up): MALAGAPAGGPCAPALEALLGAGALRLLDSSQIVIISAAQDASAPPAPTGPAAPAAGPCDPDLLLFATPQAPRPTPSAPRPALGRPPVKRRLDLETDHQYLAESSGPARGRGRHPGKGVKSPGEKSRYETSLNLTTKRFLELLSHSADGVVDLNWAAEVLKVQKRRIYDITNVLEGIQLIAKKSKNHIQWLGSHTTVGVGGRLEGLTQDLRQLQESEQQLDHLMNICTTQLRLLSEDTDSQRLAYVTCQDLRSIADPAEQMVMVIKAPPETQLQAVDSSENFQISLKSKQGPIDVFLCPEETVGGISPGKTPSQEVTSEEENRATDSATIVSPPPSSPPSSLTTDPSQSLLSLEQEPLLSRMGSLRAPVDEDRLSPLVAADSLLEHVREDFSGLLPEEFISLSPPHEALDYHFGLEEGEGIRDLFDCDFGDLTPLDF

| Compound | outcome | AC50 |
| --- | --- | --- |
| NC(=O)C(F)(F)C(F)(F)F | inactive | – |
| Cn1[nH]nnc1=S | inactive | – |
| c1ccc2c(c1)sc1ccccc12 | inactive | – |
| c1ccc(OP(Oc2ccccc2)Oc2ccccc2)cc1 | inactive | – |
| CC(Cc1ccc(OCC(=O)O)cc1)NCC(O)c1csc(C(F)(F)F)n1 (stereo not given) | inactive | – |
| C=CC(=O)OCC(CC)(COC(=O)C=C)COC(=O)C=C | – | 100 µM (active) |
| O=P1(N(CCCl)CCCl)NCCCO1 (stereo not given) | inactive | – |
| CCCCC(CC)COP(=O)(Oc1ccccc1)Oc1ccccc1 (stereo not given) | inactive | – |
| CC(C)(C)OOC(C)(C)C | inactive | – |
| [N-]=[N+]=[N-] | inactive | – |
| CC(=O)c1ccc(-c2ccccc2)cc1 | inactive | – |
| Cc1ccc(N)cc1N | inactive | – |
| CSC(C)(C)C=NO | inactive | – |
| CCCCC(CC)COC(=O)c1c(Br)c(Br)c(Br)c(Br)c1C(=O)OCC(CC)CCCC (stereo not given) | inactive | – |
| CC(Cl)(Cl)C(=O)O | inactive | – |
| CCCCc1ccccc1 | inactive | – |
| CCOP(=O)(O)C(N)=O | inactive | – |
| CC(C)(C)c1ccccc1OP(=O)(Oc1ccccc1)Oc1ccccc1 | inactive | – |
| O=C(O)C(F)(F)C(F)(F)C(=O)O | inactive | – |
| NNC(N)=S | inactive | – |

| Compound | outcome | AC50 |
| --- | --- | --- |
| CCOP(=S)(OCC)SCn1nnc2ccccc2c1=O | inactive | – |
| CO/N=C(/C(=O)OC)c1ccccc1COc1ccccc1C | inactive | – |
| ClC(Cl)=C(c1ccc(Cl)cc1)c1ccccc1Cl | inactive | – |
| C/C(=N\NC(=O)Nc1cc(F)cc(F)c1)c1ncccc1C(=O)O | inactive | – |
| CC(C)CBr | inactive | – |
| CCCCOCCOP(=O)(OCCOCCCC)OCCOCCCC | inactive | – |
| FC(F)(F)C(F)(C(F)(F)F)C(F)(F)C(F)(F)CC1CO1 (stereo not given) | inactive | – |
| O=C(CBr)OCc1ccccc1 | inactive | – |
| OCC1CO1 (stereo not given) | inactive | – |
| C=CC(=O)OCC(F)(F)C(F)F | inactive | – |
| CC(C)(C)c1ccc(O)cc1 | inactive | – |
| COP(N)(=S)OC | inactive | – |
| CNC(=O)Oc1ccc(N(C)C)c(C)c1 | inactive | – |
| Nc1cc2c3c(c1)C(c1ccccc1)=N[C@@H](NC(=O)c1cccnc1)C(=O)N3CC2 | inactive | – |
| Cc1cc(C)c(C(=O)P(=O)(c2ccccc2)c2ccccc2)c(C)c1 | inactive | – |
| Cc1ccc2c(c1N)C(=O)c1ccccc1C2=O | inactive | – |
| CCCCOCC1CO1 (stereo not given) | inactive | – |
| O=S1(=O)OCC2C(CO1)C1(Cl)C(Cl)=C(Cl)C2(Cl)C1(Cl)Cl (stereo not given) | inactive | – |
| CCOP(=S)(OCC)SCSCC | inactive | – |
| O=[N+]([O-])c1ccc(Cl)c(Cl)c1 | inactive | – |
